Measurements taken from PubChem BioAssay (NCI).
The panel holds about 83,000 compounds, 20% with a hit somewhere; the sample as a whole holds those more often.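 Step 1: grow cells in 96-well plates. Step 2: add test compound at a single concentration. Step 3: incubate 48 h. Step 4: record percent growth.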 A number with no mark means an inactive call. Calls of active or inactive are those of the source. How the source made its calls: active means growth percent below 10; inactive means the rest.

What follows are compounds tested on U251 CNS (assay: NCI-60 one-dose screen, 48 h (100 = growth as untreated, 0 = no growth, -100 = all killed)). Details: 10 µM unless noted.

Structure (SMILES) | growth
CNc1sc(S(=O)(=O)NC)nc1S(=O)(=O)c1ccc(C)cc1 | 95.8%
COc1cccc(N2CCN(C3=C(Cl)C(=O)c4ncccc4C3=O)CC2)c1 | 90.5%
O=C1[C@@H]2Cc3c([nH]c4ccccc34)[C@@H](c3ccc(Cl)cc3)N2C(=O)CN1C1CCN(Cc2ccccc2)CC1 | 34.7%
CC(=O)OCCCCN1C=C/C(=C\C(=O)n2ccc3ccccc32)c2ccccc21 | 102%
CN1CCN(c2ccc(Nc3nc(NCCNS(=O)(=O)c4ccc5ccccc5c4)c4sccc4n3)cc2)CC1 | 13.4%
CC1=C(C)C(=O)C(Nc2ccc3c(c2)OCCO3)=C(Br)C1=O | 103%
C=C(C)[C@@H]1CC[C@]2(C(=O)NC3CCCCC3)CC[C@]3(C)[C@H](CC[C@@H]4[C@@]5(C)CC[C@H](N)C(C)(C)[C@@H]5CC[C@]43C)[C@@H]12 | 88.8%
CCOC(=O)c1c(NC(=O)c2ccc(C(F)(F)F)cc2)sc2c3c(ccc12)OCN(C)C3 | -72.5% (active)
C#CCN(C)CCCOc1ccc(NCc2ccc(/C=C/C(=O)NO)cc2)cc1Cl | -13.3% (active)
COc1cc(/C=N\NC(=O)c2ccc3nc(-c4ccc(Br)cc4)[nH]c3c2)cc(OC)c1OC | 45.1%
C=C1CCc2nc(SCC(=O)O)ccc2N1 | 112%
CN1CCC[C@]2(C)[C@H]3CC[C@@H]4[C@@H]5[C@H]6OC[C@@]5(CCC6(C)C)CC[C@@]4(C)[C@]3(C)CC[C@H]2C1(C)C | 27.5%
